Out of some 650,000 compounds screened, about 6,800 (1%) were called active. For the sample, actives were picked, then their nearest neighbours and some compounds at random. Values without a mark were called inactive. Cut-off read from the data, not from the text of the source: active = activation above about 4.9%; inactive = the rest.

G-protein coupled receptor 151 (Homo sapiens), sequence (Q8TDV0 whole entry, looked up): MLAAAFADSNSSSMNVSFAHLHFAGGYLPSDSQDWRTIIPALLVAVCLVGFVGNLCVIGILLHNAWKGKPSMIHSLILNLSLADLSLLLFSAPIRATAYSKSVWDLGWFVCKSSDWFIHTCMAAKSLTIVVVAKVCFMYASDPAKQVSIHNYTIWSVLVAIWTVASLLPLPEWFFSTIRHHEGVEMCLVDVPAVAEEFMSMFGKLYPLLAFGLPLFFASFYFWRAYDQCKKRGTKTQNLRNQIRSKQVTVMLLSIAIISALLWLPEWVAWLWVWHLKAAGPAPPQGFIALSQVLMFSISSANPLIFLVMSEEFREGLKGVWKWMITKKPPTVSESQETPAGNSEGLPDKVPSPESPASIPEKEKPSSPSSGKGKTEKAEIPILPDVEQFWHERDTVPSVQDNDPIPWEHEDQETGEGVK

The experiment concerns the target G-protein coupled receptor 151 (Homo sapiens) (UniProt Q8TDV0). In words: activates the human receptor GPR151, primary screen, cell-based, PathHunter beta-arrestin, luminescence (AID 1508602).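 Note: 0% = median of compound wells and 100% = cells with positive control.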 The settings on record: PathHunter beta-arrestin GPR151 cells, at 11.2 µM, stronger effect = higher value.
With `Cc1ccc(NCC(=O)N/N=C\c2ccc(I)o2)cc1`, the activation is 5.65% (active). `NC(=O)c1nc(-c2ccccc2)nc2c1[nH]c(=O)n2-c1ccc(F)cc1`: the activation is 0.0137%. As to `CCOc1ccc(S(=O)(=O)N2CCN(c3ncccn3)CC2)c2cccnc12`, the activation is 3.78%. `COc1cccc(/C=C(/C#N)C(=O)Nc2ccc(F)cc2)c1O`: the activation is 0.228%. In the case of `COc1ccc(NC(=O)CCC(=O)N/N=C/c2cc(Cl)ccc2O)cc1` it was -1.64%; in that of `CC(C)(C)c1ccc(OCCNC(=S)NC(=O)c2cncc(Br)c2)cc1`, 0.8%; in that of `O=C(Nc1cccc(N2CCC(NCc3ccon3)CC2)c1)c1cccnc1`, 5.91% (active). On to `COc1cc(Cl)c(C)cc1NC(=O)Cn1cnc2sc(C)c(C)c2c1=O`, for which the activation is 0.0902%. For the molecule `CCN1CCN(C(=O)c2cc3c(=O)n(C)c4ccccc4c3s2)CC1`, the activation was 0.989%. The result for `CCCN1C(=O)c2ccc(C(=O)Nc3ccc(C(C)=O)cc3)cc2C1=O` reads 6.33% (active); that for `COc1ccc(C(=O)Nc2c(C)n(C)n(-c3ccccc3)c2=O)c(OC)c1OC`, 0.96%; that for `O=C(NCCCN=C1NS(=O)(=O)c2ccccc21)c1ccc(Cl)c(Cl)c1`, -0.637%. Take `O=C(CSc1nnc(NC(=O)CCc2ccccc2)s1)NCc1ccc(F)cc1`: the activation was -2.57%. Regarding `Cc1ccsc1C(=O)OCc1nc2ccccc2s1`, the activation was -2.54%.

Consider `COc1ccc(C2/C(=C(\O)c3ccc(Br)cc3)C(=O)C(=O)N2c2nccs2)cc1OC` (stereo unspecified), for which the activation was -0.318%. On to `O=C(NC1CCN(Cc2ccccc2)CC1)c1ccc(-c2ccccc2)s1`, for which the activation is 0.522%. Regarding `Cc1nn2c(N3CCNCC3)c3c(nc2c1-c1ccccc1)CCC3`, the activation is -1.05%. The result for `CCOc1ccc(NS(=O)(=O)c2ccc(Cl)cc2)cc1` reads 2.4%; that for `Cn1c(=O)c2cc(C(=O)NCCCN3CCCCCC3)sc2c2ccccc21`, 0.856%.

Consider `CC[n+]1cc(C)ccc1/C=C/c1ccc(N(C)C)cc1`, for which the activation is 5.25% (active). Consider `CCN(CC)C(=O)C1CCCN(c2nc3ncnc(NCCc4ccc(OC)cc4)c3[nH]2)C1` (stereo unspecified), for which the activation was 0.885%. `CCOC(=O)Cc1csc(NC(=O)c2ccc(NC(=O)CC)cc2)n1`: the activation is -0.289%. With `COc1cc2nc(-c3ccc(N4CCOCC4)nc3)nc(Nc3ccc(NC(C)=O)cc3)c2cc1OC`, the activation is 0.834%. For the molecule `COc1ccc(S(=O)(=O)N(C)CC(=O)Nc2cccc(C(F)(F)F)c2)cc1OC`, the activation is 1.26%. In the case of `COc1ccc(N2CCN(c3ncnc4c3c(-c3ccccc3)cn4-c3ccc(C)cc3)CC2)cc1` it was -2.7%.

Take `COc1ccccc1NC(=O)c1sc2ncn(Cc3cccc(Br)c3)c(=O)c2c1C`: the activation was -1.06%. `Cc1cccc(NC(=S)N(CCCN2CCCC(C)C2)Cc2cccs2)c1` (stereo unspecified): the activation is 2.67%.

On to `Cc1[nH]c2ccccc2c1C(=O)CN1CCN(c2ccccc2)CC1`, for which the activation is -0.808%. Take `COc1cc(-c2cncc(-c3cccc(C(=O)NCCN(C)C)c3)n2)cc(OC)c1OC`: the activation is -0.823%. The result for `CCCN(CCC)C(=O)c1cc2cccc(OC)c2oc1=O` reads 2.62%; that for `Cc1cccc(OCCNC(=S)NC(=O)c2cccnc2)c1`, 7.55% (active); that for `O=[N+]([O-])c1ccc(S(=O)(=O)NCCc2ccccc2)cc1`, 0.345%.

Take `O=C(COc1ccc(Cl)cc1)Nc1ccc2oc(=O)ccc2c1`: the activation is 1.66%. On to `CCCOc1ccc([N+](=O)[O-])cc1C1NC(=S)NC(C)=C1C(=O)OC` (stereo unspecified), for which the activation is -1.65%. The result for `CCCN1CCC(N2CCN(c3cccc(Cl)c3)CC2)CC1` reads -0.685%. For `O=C(NNC1=NCCCCC1)c1ccc([N+](=O)[O-])cc1`, the activation was 4.83%.

Take `C=CCc1cccc(/C=N/NC(=O)CCC(=O)Nc2ccc(Br)cc2)c1O`: the activation is 7.12% (active). In the case of `Nc1cc(=O)nc(SCC(=O)Nc2nccs2)n1-c1ccc(F)cc1`, the activation is 5.12% (active). As for `CC12c3ccccc3C(c3ccccc31)C1C(=O)N(c3cccc(C(=O)O)c3)C(=O)C12` (stereo unspecified), the activation is -0.158%.

`COc1ccc(C(=O)Nc2ccc(S(=O)(=O)N(C)C3CCCCC3)cc2)cc1`: the activation was -0.159%. Regarding `Cc1ccc(-c2nnc(N3CCOCC3)c3ccccc23)cc1S(=O)(=O)N1CCN(C)CC1`, the activation was 5.54% (active). Regarding `Cc1ccc(N=Cc2c(O)[nH]c(=S)[nH]c2=O)cc1C`, the activation is 0.392%.

Take `O=C(/C=C/Nc1ccccc1NS(=O)(=O)c1ccc([N+](=O)[O-])cc1)c1ccco1`: the activation was 6.93% (active).

In the case of `O=C(Nc1ccc(N2CCCCC2)c(Cl)c1)c1ccc([N+](=O)[O-])o1`, the activation is 1.67%. `COc1cc(C(=O)NCCC(=O)NCC2COc3ccccc3O2)cc(OC)c1OC` (stereo unspecified): the activation is -0.141%.

As to `CCN1/C(=C/c2ccc3cc(C)ccc3[n+]2CC)Sc2ccc(-c3ccccc3)cc21`, the activation was 18.5% (active).

Take `COC(=O)NNC(=S)Nc1cc(S(=O)(=O)N(C)C)ccc1C`: the activation is 6.15% (active).

As to `CCCCC(=O)Nc1ccc(C(=O)N2CCN(c3ccccc3F)CC2)cc1`, the activation was 1.25%. With `CCOC(C(=O)c1ccccc1)c1ccccc1` (stereo unspecified), the activation was -0.174%. In the case of `COc1cc(Nc2ccc(-n3cc(CC(=O)NCCCN4CCCC4=O)c4ccccc43)nn2)cc(OC)c1OC` it was -1.03%; in that of `CC(C)C[C@@H]1NC(=O)[C@@H]2C[C@H](NCc3cn(C)nc3-c3ccccc3)CN2C1=O`, 2.5%; in that of `O=C1N[C@@H](COCc2ccccc2)C(=O)N2C[C@@H](NCc3ccsc3)C[C@@H]12`, 1.22%. `Cc1ccc(NC(=O)CCNS(=O)(=O)c2ccc3c(c2)c(=O)n(C)c(=O)n3C)nc1`: the activation was -0.3%. With `COc1ccc(-c2cc(C(=O)Nc3cc(Cl)ccc3O)no2)cc1OC`, the activation is 0.999%. For the molecule `O=C(NCCc1c[nH]c2ccccc12)c1cccs1`, the activation was -0.507%.

For the molecule `COc1cccc(NC(=O)CCCOc2ccc(C)cc2)c1`, the activation is 0.676%. With `CCOC(=O)C1=CN(C)C=C(C(=O)OCC)C1c1ccc(OC)cc1`, the activation is 5.01% (active). `CCN(CC)c1ccc(CN2C[C@@H](NCc3ccc4ccccc4c3)C[C@H]2C(=O)NC)cc1`: the activation is 0.619%. In the case of `Cc1ccc(C)c(OCCOCCNCCN)c1C` it was 0.982%. Regarding `O=C(CN1CCOCC1)Nc1ncc(Cc2cc(Cl)cc(Cl)c2)s1`, the activation was -0.516%. As for `CCOC(=O)c1cc2cc(-c3c(C(=O)OCC)oc4cc(O)cc(O)c4c3=O)ccc2o1`, the activation was 0.272%.

For the molecule `O=C(Nc1ccc(NC(=O)c2cccnc2Cl)cc1)c1ccco1`, the activation was 0.162%. Consider `Cc1ccc(N2C(=O)CC(NCCN3CCOCC3)C2=O)cc1` (stereo unspecified), for which the activation was 14% (active). `Cc1[nH][nH]c(=O)c1C(c1ccc(-c2ccc(Cl)cc2)o1)c1c(C)[nH][nH]c1=O`: the activation is 0.733%. With `Cc1cccc(NC(=O)/C(=C\c2ccco2)NC(=O)c2ccccc2Br)c1`, the activation was 2.08%. As to `Cc1sc(NC(=O)CN(C(=O)CCc2ccccc2)C2CCCC2)c(C(N)=O)c1C`, the activation is 0.0057%. In the case of `COc1ccc(S(=O)(=O)n2nc(-c3cc(OC)cc(OC)c3)cc2N)cc1` it was -1.02%.

For the molecule `COc1ccc(NC(=S)NCc2cc(C)n(C)n2)cc1OC`, the activation is 2.25%. With `CCCOC(=O)C1=C(C)NC(=O)NC1c1ccccc1` (stereo unspecified), the activation is -1.76%. Turning to `CCCC(=O)Oc1ccc2c(-c3ccccc3)cc(=O)oc2c1`, the activation was 1.03%. Regarding `N#CCCN1c2ccccc2Sc2ccc(C(F)(F)F)cc21`, the activation was 1.1%. Take `O=C(Nc1ccc(-c2nnc3n2CCCCC3)cc1)c1ccc(Br)o1`: the activation was -0.517%. In the case of `CCN(CC)C(=O)C1CCCN(c2cccc(C(=O)NCCc3ccc(OC)cc3)n2)C1` (stereo unspecified), the activation is 5.87% (active). As to `COc1cccc(N2C(=O)C3CCCN3C2c2ccc(F)cc2)c1` (stereo unspecified), the activation was 1.08%. Regarding `CSc1ncc(C(=O)NCCc2c[nH]c3ccccc23)c(C)n1`, the activation is 4.98% (active).

Turning to `O=[N+]([O-])c1ccccc1S(=O)(=O)NCCSCc1ccc(Cl)cc1`, the activation is -0.348%. For the molecule `Cc1ccc(NC(=O)CSc2nc3cc4c(cc3cc2C#N)OCCO4)cc1`, the activation was -1.17%. `CC(=O)N(c1nc(C=O)cs1)c1ccccc1F`: the activation is 1.55%.

`O=C(CC1C(=O)NCCN1CCc1ccccc1)NCCCn1ncc2ccccc21` (stereo unspecified): the activation is 0.711%. `CCOC(=O)c1oc2ccc(Br)cc2c1C`: the activation is 1.27%.

Turning to `C(=N\N1CCN(c2ccccn2)CC1)/C1=C(N2CCOCC2)C(=C/c2ccccc2)/CC1`, the activation was 6.77% (active). The result for `CC(=O)c1ccc(-c2cnc3[nH]c(=O)n(C4CCCCC4)c3n2)s1` reads -0.0776%; that for `Cc1nn(-c2ccccc2)c(C)c1/C=N/n1c(=S)[nH]nc(C)c1=O`, -0.643%; that for `O=C(O)c1cccc(-n2[nH]c(=O)ccc2=O)c1`, -1.37%. Take `CN1CCN(c2ccc(-c3nc4ccc(C(=O)NCc5nc6ccccc6[nH]5)cc4s3)cc2)CC1`: the activation was 7.98% (active). Consider `CCCCN(C)CCCNC(=O)C1CCN(c2nc3ccc(OC)cc3s2)CC1`, for which the activation is -1.77%.

`CCOc1ccc(NC(=O)N2CCC(N(C)CCC(C)C)CC2)cc1`: the activation was -0.0877%. On to `COc1cccc(CCNC(=O)CCc2nnc(COc3ccccc3)o2)c1`, for which the activation was -0.583%.

Regarding `CC(=O)Nc1cccc(-c2cnc3[nH]c(=O)n([C@@H](C)c4ccccc4)c3n2)c1`, the activation was 0.0611%.

In the case of `CC(=O)Nc1ccc(S(=O)(=O)NC2(C(F)(F)F)C(=O)NC(C)=C2C#N)cc1` (stereo unspecified), the activation was 0.355%. As to `O=S(=O)(c1ccc(F)cc1)N1CCN(CCCc2ccccc2)CC1`, the activation was 5.43% (active).

For the origin of these results see PubChem BioAssay AID1508602 (The Scripps Research Institute Molecular Screening Center, 2020).
